Measurements published in PubChem BioAssay AID463176 (Southern Research Specialized Biocontainment Screening …, 2010).
The source made the active and inactive calls.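 Rule for the calls: active = inhibition above 30% at one or more tested concentrations in the dose response; inactive = inhibition below 30% at every tested concentration.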

experiment: PhoP-driven GFP reporter repression, Typhimurium – synthesized compounds, set 5, late-stage follow-up (AID 463176); conditions: S. Typhimurium PhoP-promoter GFP reporter, fluorescence, 4 h; series mostly up to 150 µM; inhibition: at the top concentration

inhibition, inactive:
Cc1ccc(C2Sc3ccccc3N=C3c4ccccc4CC32)cc1 (stereo unspecified) -35.8%
Clc1ccc(C2Sc3ccccc3N=C3c4ccccc4CC32)cc1 (stereo unspecified) -7.91%
O=C1C2=C(Nc3ccccc3SC2c2cccnc2)c2ccccc21 (stereo unspecified) 14%
O=C1C2=C(Nc3ccccc3SC2c2ccc(Cl)cc2)c2ccccc21 (stereo unspecified) 29.2%
COc1cccc(NC(=O)N2CCCN(Cc3ccccc3F)C2)c1 25.4%
O=C1C2=C(Nc3ccccc3SC2c2cccc(Br)c2)c2ccccc21 (stereo unspecified) 13.8%
